From PubChem BioAssay (NCATS) come the findings set out here.

Unmarked numbers belong to inactive results. Results filed as inconclusive are left out. Calls of active or inactive are those of the source. Unless noted, calls come from the whole dose curve; as a rule, active = well fitted curve in either direction with a large enough effect (not every such curve was filed as active); inconclusive = small, poorly fitted or top-dose-only effect, or another doubt; inactive = flat fitted curve, though single readings scatter.

Experiment [1] concerns the target Lysosomal acid glucosylceramidase (Homo sapiens) (UniProt P04062). As to the kind of experiment: Glucocerebrosidase-p2 (AID 348; in the data active = potency below about 10 µM; note: potency is the fitted concentration of half-maximal effect). Particulars: purified GBA, blue fluorogenic substrate, 40 min. The gist of the method: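 Normal human glucocerebrosidase (0.2 nM) with blue fluorogenic substrate (80 uM final) in citrate/phosphate pH 5.9 with 10mM sodium taurocholate, 0.01% tween-20; 40 min RT, NaOH/glycine stop; fluorescence Ex 365/Em 440; AC50 from a titration from 0.6 nM upwards.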

Experiment [2] in a line: AP1 Signaling Pathway (AID 357).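 Note: ME-180 reporter cells stimulated with EGF at its EC50 level; % is set by controls: 0 for no effect and ±100 for the full control effect.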 Particulars: ME-180 AP-1-bla reporter, EGF-induced, beta-lactamase ratio, 5 h; at 7.69 µM (top of the series) unless noted. The procedure, abridged:
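First, ME-180 AP-1-bla cells were cultured overnight at 37 °C in low-serum Opti-MEM. Next, titrated compounds with EC50 EGF were incubated 5 hours. Finally, CCF4 was added for 2.5 hours and the 460/530 nm ratio recorded.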

Experiment [3] has as its target Cytochrome P450 1A2 (Homo sapiens) (UniProt P05177). As to the kind of experiment: p450-cyp1a2 (AID 410; calls by dose curve; note: potency is the fitted concentration of half-maximal effect;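 for activity change, negative = inhibition: -100% = full effect of reference inhibitor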). The conditions noted are these: recombinant CYP1A2, luciferin-ME demethylation, luminescence; series mostly up to 11.4 µM. The procedure, abridged:
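O-Demethylation of luciferin 6' methyl ether by human CYP1A2 is monitored as luciferase luminescence. Substrate sits at Km (100uM); enzyme is 20nM. Values are scaled to 57 uM furafylline as maximal inhibition.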

A short description of experiment [4]: NFAT Signaling Pathway (AID 444).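 Note: carbachol stimulus at about its EC50 of 1 µM final; % is set by controls: 0 for no effect and ±100 for the full control effect.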 The conditions noted are these: Jurkat NFAT-bla M1, carbachol, beta-lactamase ratio, 5 h; at 7.69 µM (top of the series) unless noted. The procedure, abridged: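 Jurkat cells carrying an NFAT-driven β-lactamase reporter and co-transfected muscarinic M1 receptor were treated with compound plus carbachol (1 uM final, an EC50 level) for 5 h at 37 °C. CCF4 loading followed for 1 h at RT; 460/530 nm ratio gave %activity.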

Experiment [5] in a line: Stat Signaling Pathway (AID 446).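 Note: ME-180 cervical cancer cells given 40 pM IL-6 alongside compound; SIE-controlled beta-lactamase reporter measured as 460/530 nm FRET emission ratio; % is set by controls: 0 for no effect and ±100 for the full control effect.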 Particulars: ME-180 (cervical carcinoma) SIE beta-lactamase reporter, IL-6 stimulated, 5 h; at 7.69 µM (top of the series) unless noted. The procedure, abridged:
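Normalization used AC90 stimulation (300 pM IL-6) and AC90 inhibition (125 nM pan-JAK inhibitor at 40 pM IL-6). The underlying signal is SIE-driven beta-lactamase in ME-180 cells after 5 h IL-6 exposure with compound.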

In experiment [6] the target is Glucocorticoid receptor (Homo sapiens) (UniProt P04150). Kind of experiment: GR-GFP Redistribution (AID 450;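 active = compounds whose dose series gives a full or clear partial fitted curve of increased nuclear translocation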; note: potency is the fitted concentration of half-maximal effect). Particulars: U2OS GR-GFP nuclear translocation, laser cytometry, 2 h.
The target in experiment [7] is Mitogen-activated protein kinase 10 (Mus musculus) (UniProt Q61831). Kind of experiment: JNK3 AlphaScreen Assay (AID 530).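 Note: kinase came from lysate of stimulated human HepG2 cells; signal reports phosphorylation of biotinylated GST-cJun 1-79 at Ser73 with 10 µM ATP; % is set by controls: 0 for no effect and ±100 for the full control effect.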 The conditions noted are these: JNK3 lysate, c-Jun phosphorylation; series mostly up to 11.4 µM. The procedure, abridged:
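Phosphorylation of biotinylated GST-cJun(1-79) at Ser73 is measured by AlphaScreen proximity luminescence. Enzyme is JNK3 in HepG2 lysates activated with interleukin-1beta and tumor necrosis factor alpha; ATP is 10 uM final.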
On the technique in general: Alpha assays give light when donor and acceptor beads are brought close together.

Experiment [8] addresses 3',5'-cyclic-AMP phosphodiesterase 4B (Homo sapiens) (UniProt Q07343). Kind of experiment: qHTS Assay for Inhibitors of PDE-IV (AID 607; active = well fitted activation curve with a large enough effect in the main read-out, with a control signal flat, not every such curve was filed as active; note: % of control where 0% means no effect). The conditions noted are these: HEK293 ACTOne CNG channel cells, membrane potential fluorescence; series mostly up to 22.9 µM. The procedure, abridged:
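HEK293 ACTOne cells with CNG channel (1000/well), endogenous PDE4; membrane potential dye, compounds up to 22.9 uM final. Fluorescence Ex 535/Em 590; RO 20-1724 (100 uM final) as reference.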
(In qHTS, concentration-response curves come from the screen itself.)

For experiment [9], the target named is Cytochrome P450 2C19 (Homo sapiens) (UniProt P33261). As to the kind of experiment: qHTS Assay for Inhibitors and Substrates of Cytochrome P450 2C19 (AID 899; active = well fitted inhibition curve with a large enough effect; note: nearly all actives have a fitted effect of over 60% in size; note: potency is the fitted concentration of half-maximal effect). The conditions noted are these: recombinant CYP2C19, luciferin-H EGE luminescence; series mostly up to 11.4 µM. The gist of the method: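 In 50mM KPO4, the reaction held 5nM enzyme and KM-level (10uM) Luciferin-H EGE; it ran 60 min at 37C after NADPH regeneration and a 10 min compound preincubation. Luminescence values were scaled to 57uM ketoconazole as complete inhibition.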

The target of experiment [10] is Glucocorticoid receptor (Homo sapiens) (UniProt P04150). Kind of experiment: GR-EFC Redistribution (AID 451; calls by dose curve; note: potency is the fitted concentration of half-maximal effect). Particulars: CHO-K1 GR-EFC translocation, beta-gal luminescence, 2 h. The procedure, abridged:
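CHO-K1 cells stably expressing nuclear-localized β-gal enzyme acceptor and GR fused C-terminally to the enzyme donor fragment; ligand-driven nuclear translocation restores β-gal by complementation. Compounds titrated up to 46 uM final, 2 h at 37 °C; luminescence read.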

In experiment [11] the target is Cytochrome P450 3A4 (Homo sapiens) (UniProt P08684). Kind of experiment: qHTS Assay for Inhibitors and Substrates of Cytochrome P450 3A4 (AID 884; active = well fitted inhibition curve with a large enough effect; note: % is set by controls: 0 for no effect and ±100 for the full control effect; nearly all actives have a fitted effect of over 50% in size). Particulars: recombinant CYP3A4, Luciferin-PPXE luminescence; series mostly up to 57.1 µM. The procedure, abridged: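 Luminescent readout of luciferin produced by CYP3A4 (20 nM) dealkylation of Luciferin-PPXE, 25 uM (its KM). NADPH-driven reaction ran 60 min at RT after 10 min compound preincubation; data scaled to 57 uM ketoconazole as 100% inhibition.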
Sequence of Cytochrome P450 3A4 (Homo sapiens) (P08684 whole entry, looked up): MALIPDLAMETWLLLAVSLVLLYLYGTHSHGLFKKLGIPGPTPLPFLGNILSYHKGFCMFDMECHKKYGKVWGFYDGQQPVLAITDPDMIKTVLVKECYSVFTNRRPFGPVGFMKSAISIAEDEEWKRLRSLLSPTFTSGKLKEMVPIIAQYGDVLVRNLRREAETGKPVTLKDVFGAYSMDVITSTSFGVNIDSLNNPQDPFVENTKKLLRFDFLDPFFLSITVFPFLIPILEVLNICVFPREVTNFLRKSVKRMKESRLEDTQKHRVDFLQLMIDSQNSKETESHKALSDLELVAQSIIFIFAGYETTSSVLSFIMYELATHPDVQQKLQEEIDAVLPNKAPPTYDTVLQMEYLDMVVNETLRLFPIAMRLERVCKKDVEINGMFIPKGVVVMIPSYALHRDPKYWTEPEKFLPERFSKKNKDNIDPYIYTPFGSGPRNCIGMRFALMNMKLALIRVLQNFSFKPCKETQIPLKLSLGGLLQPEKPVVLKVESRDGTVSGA

Sequence of 3',5'-cyclic-AMP phosphodiesterase 4B (Homo sapiens) (Q07343 whole entry, looked up): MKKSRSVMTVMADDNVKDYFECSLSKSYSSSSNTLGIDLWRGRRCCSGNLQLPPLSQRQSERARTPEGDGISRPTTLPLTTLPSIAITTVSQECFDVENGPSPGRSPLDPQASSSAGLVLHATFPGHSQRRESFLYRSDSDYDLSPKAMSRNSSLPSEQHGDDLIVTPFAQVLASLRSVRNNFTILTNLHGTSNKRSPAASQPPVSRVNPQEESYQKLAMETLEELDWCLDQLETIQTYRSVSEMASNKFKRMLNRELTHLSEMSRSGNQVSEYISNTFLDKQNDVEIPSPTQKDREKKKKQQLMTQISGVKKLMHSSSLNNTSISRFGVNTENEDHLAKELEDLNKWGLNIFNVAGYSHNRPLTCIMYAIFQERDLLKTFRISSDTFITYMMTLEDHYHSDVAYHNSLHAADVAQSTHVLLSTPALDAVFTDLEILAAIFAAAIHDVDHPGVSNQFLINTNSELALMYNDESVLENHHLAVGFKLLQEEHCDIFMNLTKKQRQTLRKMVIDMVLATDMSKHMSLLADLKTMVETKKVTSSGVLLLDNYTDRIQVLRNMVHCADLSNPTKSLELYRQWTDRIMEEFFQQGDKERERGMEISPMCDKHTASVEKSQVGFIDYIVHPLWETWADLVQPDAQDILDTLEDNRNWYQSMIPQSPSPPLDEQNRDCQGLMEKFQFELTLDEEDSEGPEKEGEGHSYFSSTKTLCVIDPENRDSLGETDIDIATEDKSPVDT
Sequence of Glucocorticoid receptor (Homo sapiens) (P04150 whole entry, looked up, the tested form may be a part): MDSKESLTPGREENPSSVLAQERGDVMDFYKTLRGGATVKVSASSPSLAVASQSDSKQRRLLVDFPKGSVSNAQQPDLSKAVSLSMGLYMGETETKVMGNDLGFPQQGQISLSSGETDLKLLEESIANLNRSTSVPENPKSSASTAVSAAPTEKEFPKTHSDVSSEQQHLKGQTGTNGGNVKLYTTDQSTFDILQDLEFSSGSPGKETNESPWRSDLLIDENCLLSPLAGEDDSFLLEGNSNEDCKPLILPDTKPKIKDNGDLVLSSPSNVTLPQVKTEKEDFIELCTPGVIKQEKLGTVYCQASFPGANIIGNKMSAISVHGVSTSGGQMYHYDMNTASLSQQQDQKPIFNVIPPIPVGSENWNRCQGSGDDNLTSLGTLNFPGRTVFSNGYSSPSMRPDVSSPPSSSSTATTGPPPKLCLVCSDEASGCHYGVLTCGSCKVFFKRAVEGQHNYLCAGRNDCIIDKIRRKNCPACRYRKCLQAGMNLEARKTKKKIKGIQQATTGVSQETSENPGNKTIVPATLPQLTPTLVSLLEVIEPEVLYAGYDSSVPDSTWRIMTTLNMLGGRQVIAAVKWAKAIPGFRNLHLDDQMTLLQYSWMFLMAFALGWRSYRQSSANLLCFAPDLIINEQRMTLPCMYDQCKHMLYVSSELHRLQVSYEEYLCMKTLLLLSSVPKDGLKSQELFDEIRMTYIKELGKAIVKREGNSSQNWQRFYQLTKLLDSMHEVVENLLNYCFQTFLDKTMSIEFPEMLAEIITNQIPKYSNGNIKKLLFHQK
Sequence of Cytochrome P450 1A2 (Homo sapiens) (P05177 whole entry, looked up): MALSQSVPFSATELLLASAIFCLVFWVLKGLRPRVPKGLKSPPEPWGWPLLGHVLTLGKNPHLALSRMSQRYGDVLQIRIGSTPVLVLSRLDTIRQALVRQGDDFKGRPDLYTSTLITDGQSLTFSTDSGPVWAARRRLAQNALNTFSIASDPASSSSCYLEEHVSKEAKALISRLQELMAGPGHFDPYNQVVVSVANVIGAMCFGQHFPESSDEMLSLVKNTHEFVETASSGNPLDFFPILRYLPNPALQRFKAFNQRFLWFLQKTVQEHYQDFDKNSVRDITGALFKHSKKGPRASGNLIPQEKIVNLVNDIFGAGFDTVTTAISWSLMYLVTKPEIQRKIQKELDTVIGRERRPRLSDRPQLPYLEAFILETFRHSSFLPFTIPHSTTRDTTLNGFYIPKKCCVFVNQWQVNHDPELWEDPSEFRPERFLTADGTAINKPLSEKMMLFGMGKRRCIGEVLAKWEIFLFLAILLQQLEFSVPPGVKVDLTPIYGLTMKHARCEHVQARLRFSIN
Sequence of Lysosomal acid glucosylceramidase (Homo sapiens) (P04062 whole entry, looked up): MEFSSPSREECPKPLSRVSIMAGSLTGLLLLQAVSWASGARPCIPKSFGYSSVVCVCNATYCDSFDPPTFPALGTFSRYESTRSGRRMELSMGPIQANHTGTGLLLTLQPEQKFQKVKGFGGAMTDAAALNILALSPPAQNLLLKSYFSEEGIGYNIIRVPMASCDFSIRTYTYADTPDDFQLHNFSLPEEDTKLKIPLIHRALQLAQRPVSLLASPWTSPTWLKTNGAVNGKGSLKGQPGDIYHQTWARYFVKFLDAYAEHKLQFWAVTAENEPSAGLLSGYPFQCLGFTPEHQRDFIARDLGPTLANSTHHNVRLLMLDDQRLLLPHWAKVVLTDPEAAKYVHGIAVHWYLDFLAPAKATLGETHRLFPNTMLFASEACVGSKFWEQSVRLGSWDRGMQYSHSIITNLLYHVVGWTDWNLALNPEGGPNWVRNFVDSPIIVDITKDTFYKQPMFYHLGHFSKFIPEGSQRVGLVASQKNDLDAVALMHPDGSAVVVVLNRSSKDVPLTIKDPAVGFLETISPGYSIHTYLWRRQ
Sequence of Cytochrome P450 2C19 (Homo sapiens) (P33261 whole entry, looked up): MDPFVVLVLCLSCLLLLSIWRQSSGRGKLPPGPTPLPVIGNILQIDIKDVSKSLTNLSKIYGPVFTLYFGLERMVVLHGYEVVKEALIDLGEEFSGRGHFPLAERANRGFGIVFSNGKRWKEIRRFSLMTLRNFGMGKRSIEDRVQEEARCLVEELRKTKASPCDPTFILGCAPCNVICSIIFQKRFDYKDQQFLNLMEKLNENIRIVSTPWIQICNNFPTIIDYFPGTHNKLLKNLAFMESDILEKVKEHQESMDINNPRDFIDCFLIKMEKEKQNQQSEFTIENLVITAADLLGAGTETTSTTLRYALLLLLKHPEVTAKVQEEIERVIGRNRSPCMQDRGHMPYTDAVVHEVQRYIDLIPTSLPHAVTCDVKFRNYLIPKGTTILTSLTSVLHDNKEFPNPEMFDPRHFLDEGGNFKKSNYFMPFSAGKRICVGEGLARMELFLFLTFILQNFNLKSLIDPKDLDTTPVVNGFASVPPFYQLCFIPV

On to `CSc1nnnc2ccccc12`, for which the Potency in experiment [1] was above 11.4 µM; in [3] it was 3.16 µM (active); in experiment [6], above 46 µM. The figures for the activity change, negative = inhibition in [2] and in experiment [4] were -4.35% and 3.54%, respectively. Also, in experiment [5], the activity, negative = inhibition was 0.181%. Further, the Potency result in experiment [7], in experiment [8] and in experiment [9] was “inactive” each time.
As to `O=C(Nc1ccc(Nc2ccc3c(c2)C(=O)c2ccccc2C3=O)c2c1C(=O)c1ccccc1C2=O)c1ccccc1`, the figures for the Potency in [1], in experiment [3] and in experiment [6] were above 11.4 µM, 1.58 µM (active) and above 46 µM, respectively. For the same molecule, the activity change, negative = inhibition in experiment [2] was -0.845%; in experiment [4] it was 18.6%. Further, in experiment [5], the activity, negative = inhibition is 13%. Also, the Potency result in [7] and in experiment [8] was “inactive” in each case.
As for `O=C(O)c1nc(-c2ccccc2)[nH]c1C(=O)O`, the Potency in experiment [1] is above 11.4 µM; in experiment [3], 1 µM (active); in experiment [6] it was above 46 µM; in experiment [9], 3.16 µM (active). In addition, the activity change, negative = inhibition was -6.16% in [2] and -19.8% in experiment [4]. Further, in [5], the activity, negative = inhibition was -26.6%. The Potency entry in [7] and in experiment [8] was “inactive” throughout.
Consider `O=C1O[C@@H]([C@H](O)[C@H](O)[C@H](O)CO)[C@@H](O)[C@@H]1O`, for which the Potency in experiment [1] was above 11.4 µM; in experiment [6] it was above 46 µM. Also, the values for the activity change, negative = inhibition in [2] and in experiment [4] were 21.3% and 6.28%, respectively. Further, the Potency entry in [3], in experiment [7], in experiment [8] and in [9] was “inactive” in each case. In experiment [5], the activity, negative = inhibition was -13.5%.
Consider `CC(=O)[C@]1(O)CC[C@@H]2[C@H]3C[C@@H](C)C4=CC(=O)CC[C@@]4(C)[C@H]3[C@@H](O)C[C@]21C`, for which the figures for the Potency in [1] and in experiment [10] were above 11.4 µM and 0.0236 µM (active), respectively. The figures for the activity change, negative = inhibition in [2], in experiment [3] and in experiment [4] were -0.0488%, -2% [at 2.29 µM] and 16.8%, respectively. The activity, negative = inhibition in experiment [5] is -9.62%. The Potency result in experiment [7] and in experiment [8] was “inactive” each time.
With `COc1ccc2c(Cl)cc(NC(=S)Nc3ccccc3)nc2c1`, the Potency in [1] is 10.6 µM; in experiment [3] it was 0.398 µM (active); in experiment [10] it was above 9.22 µM. The figures for the activity change, negative = inhibition in [2], in experiment [4] and in experiment [11] were 9.58%, 12.1% and 67.2% [at 11.4 µM], respectively. Also, the activity, negative = inhibition in [5] was 2.27%. Also, the Potency entry in experiment [7] and in [8] was “inactive” in each case.
Turning to `N[C@@H](Cc1ccnnc1)C(=O)O`, the Potency in experiment [1] is above 11.4 µM; in experiment [6], above 46 µM. For the same molecule, the activity change, negative = inhibition in experiment [2] was -10.1%; in [3], -10.6% [at 2.29 µM]; in experiment [4], 13.5%. Besides, in [5], the activity, negative = inhibition is -4.41%. Also, in experiment [7], the Potency result was “inactive”.
As for `O=C1c2ccccc2C(=O)c2c(NC3CCCCC3)ccc(Nc3ccc(S(=O)(=O)O)cc3)c21`, the Potency in [1] was above 11.4 µM; in experiment [3] it was 1.26 µM (active); in [6] it was above 46 µM; in [10] it was above 9.22 µM; in [9], 3.98 µM (active). The activity change, negative = inhibition was -7.28% in [2] and -27.6% in [4]. For the same molecule, in experiment [5], the activity, negative = inhibition was -10.9%. Moreover, the Potency result in experiment [8] is “inactive”.
